# Bioassay records from PubChem.
# This is a sample that favours compounds with a hit; in the whole collection about 3.3% have one here.
# MITF act: MITF TRPM1 promoter activation in melanoma cells | SK-MEL-5 TRPM1-promoter luciferase, 24 h; % of positive control, neutral wells = 0 | activation, % at 12.5 µM | 300,000 tested, 0.75% active;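 active = mean activation of at least 80% with every replicate also reaching 80%; inconclusive = mean reaches 80% but some replicate falls short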
# C2C12 statin: suppressors of simvastatin-induced myotoxicity in C2C12 myotubes; ATP luminescence, 48 h; scaled: DMSO 0, geranylgeraniol control 100; rescue of ATP level, % at 7.49 µM; 330,000 tested, 0.78% active;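 active = mean ATP rescue above about 67%, or every replicate alone reaching that limit, limit read from the data, passing the limit was not always enough; inconclusive = no clear call, values can overlap the other calls; inactive = mean under the limit and some replicate under it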;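 note: myotubes were challenged with 10 µM simvastatin during compound exposure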
# Wnt act: activators of Wnt/beta-catenin signaling; AID 743398; 300,000 tested, 1.2% active; activation, % at 9.35 µM; Wnt/beta-catenin reporter cell assay, activator, plate reader; in the data active = activation above about 30%, passing the limit was not always enough; inconclusive = no clear call, values can overlap the other calls
# GAA850 FXN act: activators of GAA850 frataxin (FXN) promoter | HEK293 lucGAA850 FXN promoter luciferase reporter, 24 h; percent of 10 µM SAHA response | activation, % at 6 µM | 360,000 tested, 0.56% active | AID 540364;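 active = activation above the average of all compounds screened plus 3 SD, cutoff fixed separately per campaign, cut at about 7.5% in these data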
# esBAF inh: blocks esBAF chromatin remodeling in mouse ES cells; reporter increase, % at 12.5 µM; Bmi1-luciferase knock-in reporter, 24 h; 100% = twice the neutral-well signal; AID 602393; 350,000 tested, 2% active; in the data active = activation above about 40%; inconclusive = no clear call, values can overlap the other calls;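 note: a rise in the Bmi1 reporter signal indicates esBAF inhibition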
# Numbers stand for hits; i = inactive; ? = inconclusive; nt = no result shown; ! = repeats disagree.
SMILES,MITF act,C2C12 statin,Wnt act,GAA850 FXN act,esBAF inh
Cc1ccc2sc(NC(=O)C3CC3)nc2c1C,i,i,i,i,63
Cc1ccc(N)c([N+](=O)[O-])c1,i,i,i,i,i
CCCN1[C@H](C(=O)NC2Cc3ccccc3C2)[C@@H](CO)[C@@H]2Cn3c(ccc(C4=CCCC4)c3=O)[C@@H]21,nt,i,nt,nt,i
COc1ccc(NC(=O)N(C)C[C@@H]2Oc3c(NC(=O)Nc4ccc(C(F)(F)F)cc4)cccc3C(=O)N([C@@H](C)CO)C[C@@H]2C)cc1,nt,nt,nt,nt,i
C[C@@H]1CN([C@H](C)CO)C(=O)c2cc(Br)cnc2O[C@H]1CN(C)S(=O)(=O)c1ccccc1,nt,i,nt,nt,i
COCC(=O)Nc1ccc2c(c1)[C@H]1C[C@@H](CC(=O)NCc3cccnc3)O[C@H](CO)[C@H]1O2,nt,i,nt,nt,i
COc1cc(OC)cc(C(=O)Nc2cccc(-c3ccc(N4CCOCC4)nn3)c2)c1,101,i,i,i,i
CCOc1ccc2oc(C(=O)Nc3ccc4c(c3)OCO4)c(C)c2c1,90,nt,i,i,nt
OCc1nc2ccccc2n1CCCOc1ccccc1,i,nt,i,i,nt
O=C(C[C@@H]1CC[C@@H](NC(=O)c2cccc(F)c2)[C@H](CO)O1)NCCN1CCCC1,nt,i,nt,nt,i
C[C@@H]1CN([C@@H](C)CO)C(=O)Cc2cc(NC(=O)c3ccncc3)ccc2O[C@H]1CN(C)Cc1ccc(C(F)(F)F)cc1,nt,i,nt,nt,i
O=c1c2cc(-c3ccccc3)sc2nc2n1CCC2,nt,nt,60,nt,nt
COC(=O)C(C)Sc1nc2c(cnn2-c2ccc(F)cc2)c(=O)[nH]1 (stereo not given),i,i,i,i,i
C[C@@H]1CN([C@H](C)CO)C(=O)Cc2cc(NS(=O)(=O)c3cccs3)ccc2O[C@@H]1CN(C)S(=O)(=O)c1cccs1,nt,i,nt,nt,i
CCC(=O)Nc1c(C(=O)Nc2cccc(OC)c2)oc2ccccc12,i,i,nt,i,42.7
CSc1nc2ccc(NC(=O)c3cccs3)cc2s1,89.6,i,i,i,77.7
COc1cccc(NC(=O)C[C@H]2CC[C@@H]3[C@@H](COc4ccc(NC(=O)C5CCCCC5)cc4C(=O)N3C)O2)c1,nt,i,nt,nt,i
O=C(COC(=O)c1cccs1)c1ccc2ccccc2c1,nt,nt,32.2,i,42.2
CCOC(=O)c1c(N)n[nH]c1-c1ccc(OC)cc1,i,i,nt,i,i
Cn1c(=N)n(CC(=O)c2cccs2)c2ccccc21,i,i,i,i,44
COC(=O)c1c(-c2ccc(S(C)(=O)=O)cc2)sc2cc(OC)ccc12,i,i,?,i,45
Cc1ccc(-n2c(C)cc(C(=O)CSc3n[nH]c(N)n3)c2C)cc1,i,i,nt,i,i
CCn1c(C)cc(C(=O)CN2C(=O)c3ccccc3S2(=O)=O)c1C,i,i,i,i,i
NC12CC3CC(C1)CC(CC(=O)O)(C3)C2,i,i,i,i,i
COc1cc2ccccc2cc1C(=O)Nc1ccc(C)cc1,nt,i,i,i,46
SMILES,MITF act,C2C12 statin,Wnt act,GAA850 FXN act,esBAF inh
O=C(C[C@H]1CC[C@@H]2[C@H](COC[C@@H](O)CN2Cc2ccccc2F)O1)NCc1ccccc1F,nt,i,nt,nt,i
O=C1CCC(C(=O)N2CCCCO2)CN1CCc1ccccc1 (stereo not given),i,i,i,i,51.1
CC(=O)C1=C(N2CCCCC2)CCC1=O,i,95,nt,i,i
Cc1ccc(Cl)cc1NC(=O)CCC(=O)O,i,nt,i,i,nt
C[C@H](CO)N1C[C@H](C)[C@@H](CN(C)C(=O)Nc2ccc(F)cc2)OCCCC[C@H](C)Oc2ccc(NC(=O)Nc3ccc4c(c3)OCO4)cc2C1=O,nt,i,nt,nt,50
COc1ccc(/C=C(/NC(=O)c2ccccc2Cl)C(=O)NCCCC(=O)O)cc1,i,nt,i,i,nt
CSc1nc(-c2ccc(Cl)cc2)nn1S(=O)(=O)c1ccc(Cl)cc1,nt,i,i,i,47
CCC(=O)Nc1ccc2oc(-c3cccnc3)nc2c1,?,nt,i,i,nt
C[C@H](CO)N1C[C@H](C)[C@H](CN(C)C(=O)Nc2ccccc2)Oc2ncc(-c3cc4ccccc4o3)cc2C1=O,nt,92,nt,nt,i
Cc1cccc(-n2ncc3c(N4CCC(C)CC4)ncnc32)c1,i,i,38,i,i
O=C(C[C@H]1C[C@H]2c3cc(NC(=O)NC4CCCCC4)ccc3O[C@H]2[C@H](CO)O1)NCc1ccccc1,nt,i,nt,nt,i
O=C(NCc1ccccc1)C1CCN(S(=O)(=O)c2cccc3cccnc23)CC1,i,i,i,i,i
COc1ccc(NC(=O)N(C)C[C@@H]2Oc3ccc(NS(=O)(=O)c4ccccc4)cc3C(=O)N([C@@H](C)CO)C[C@@H]2C)cc1,nt,nt,nt,nt,i
Cc1c(Cl)cccc1NC(=O)c1cccc(OC(F)F)c1,i,i,i,i,50
CCOc1ccccc1NC(=O)c1ccc(OCC)c([N+](=O)[O-])c1,i,nt,nt,i,nt
CN(C)CCCNC(=O)C[C@H]1CC[C@@H]2[C@H](COc3ccc(NC(=O)c4ccccc4F)cc3C(=O)N2C)O1,nt,i,nt,nt,i
CCOc1ccc(C2SCC(=O)N2c2c(C)n(C)n(-c3ccccc3)c2=O)cc1 (stereo not given),i,117,nt,i,i
C[C@H]1CN([C@@H](C)CO)S(=O)(=O)c2ccc(-c3cccnc3)cc2O[C@@H]1CN(C)C(=O)C1CC1,nt,i,nt,nt,nt
Cc1cccc2cc(-c3nc4c(C)cccn4c3NCc3ccco3)c(=O)[nH]c12,i,i,i,i,i
COCCCNC(=S)NNC(=S)Nc1ccccc1,nt,nt,42,i,nt
O=C(C[C@@H]1CC[C@@H]2[C@H](COC[C@H](O)CN2Cc2cc(F)cc(F)c2)O1)NCc1cccc(F)c1,nt,i,nt,nt,i
Cc1cccc(Nc2nc(-c3ccc(O)c(O)c3)cs2)n1,nt,i,i,i,93
C[C@@H]1CN([C@@H](C)CO)C(=O)Cc2cc(NC(=O)Nc3cccc4ccccc34)ccc2O[C@@H]1CN(C)S(=O)(=O)c1ccc(Cl)cc1,nt,95,nt,nt,i
Cc1ccc2c(CN(C)Cc3ccccc3)cc(=O)oc2c1C,i,i,i,i,59
O=C(CSc1cn(Cc2ccccc2)c2ccccc12)Nc1nccs1,nt,i,53,i,73
CCN1[C@@H]2c3ccc(-c4ccccc4OC)c(=O)n3C[C@H]1[C@H](CO)[C@H]2C(=O)N[C@@H](C)c1ccccc1,nt,i,nt,nt,i
COc1ccccc1C1=NN(C(=S)Nc2ccccc2)C(c2ccco2)C1 (stereo not given),i,i,nt,i,56
Cn1c(/C=C/c2ccccc2[N+](=O)[O-])nc2ccccc2c1=O,nt,i,i,i,i
